Our source for the outcome and AC50 values is PubChem BioAssay (EPA / NIEHS).

The AC50 is the concentration at which the activity in the assay is half-maximal.

Calls of active or inactive are those of the source. The calls were made as follows: active = hit-call score of the fitted dose curve at least 0.9, where 1 is the maximum; inactive = score below 0.9.

Common to all, as to details: mRNA level, 48 h; actives raise or lower the signal
Read-out in experiment [1]: Glutamate-cysteine ligase catalytic (GCLC), GCLC (gene 2729)
Kind of experiment: LTEA_HepaRG_GCLC: Life Technologies and Expression Analysis (LTEA) Assay for Glutamate-cysteine ligase catalytic (GCLC) using HepaRG (AID 2283498). The essentials:
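Differentiated human HepaRG cells, plated 48 h then switched to serum-free induction medium, were exposed in duplicate for 48 h to 8 half-log concentrations topping at 100 uM in 0.5% DMSO. GCLC mRNA was quantified by qRT-PCR against ACTB, GAPDH and POLR2A.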

Read-out in experiment [2]: growth arrest and DNA damage 45 (GADD45G), GADD45G (gene 10912)
Kind of experiment: LTEA_HepaRG_GADD45G: Life Technologies and Expression Analysis (LTEA) Assay for growth arrest and DNA damage 45 (GADD45G) using HepaRG (AID 2283499). The essentials:
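Human hepatic HepaRG line treated 48 h with chemicals (eight concentrations, half-log steps from 100 uM); transcript induction or repression of GADD45G scored by qRT-PCR versus DMSO vehicle.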

Read-out in experiment [3]: Glutamate-cysteine ligase regulatory (GCLM), GCLM (gene 2730)
Kind of experiment: LTEA_HepaRG_GCLM: Life Technologies and Expression Analysis (LTEA) Assay for Glutamate-cysteine ligase regulatory (GCLM) using HepaRG (AID 2283500). In a few lines: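 Differentiated human HepaRG cells exposed 48 h in serum-free induction medium to 8-point half-log concentrations (top 100 uM, 0.5% DMSO), in duplicate. GCLM mRNA quantified by qRT-PCR, normalized to ACTB, GAPDH, POLR2A; bidirectional fitting versus DMSO.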

Read-out in experiment [4]: Glutathione S-transferase M3 (GSTM3), GSTM3 (gene 2947)
Kind of experiment: LTEA_HepaRG_GSTM3: Life Technologies and Expression Analysis (LTEA) Assay for Glutathione S-transferase M3 (GSTM3) using HepaRG (AID 2283501). The essentials:
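Changes in GSTM3 expression, an oxidative-stress marker, were scored by bidirectional curve fitting against 0.5% DMSO vehicle. Human HepaRG cultures received chemicals for 48 h in duplicate, highest concentration 100 uM with half-log dilutions.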

Read-out in experiment [5]: Heat shock 70 kDa protein 1 (HSPA1A), gene 3303
Kind of experiment: LTEA_HepaRG_HSPA1A: Life Technologies and Expression Analysis (LTEA) Assay for Heat shock 70 kDa protein 1 (HSPA1A) using HepaRG (AID 2283502). The essentials:
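Differentiated human HepaRG cells in serum-free induction medium were exposed in duplicate for 48 h to eight concentrations (top 100 uM, half-log steps, 0.5% DMSO). HSPA1A mRNA was quantified by qRT-PCR, normalized to ACTB, GAPDH and POLR2A, and fitted bidirectionally against DMSO.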

Read-out in experiment [6]: 3-Hydroxy-3-Methylglutaryl-CoA Synthase 2 (HMGCS2), HMGCS2 (gene 3158)
Kind of experiment: LTEA_HepaRG_HMGCS2: Life Technologies and Expression Analysis (LTEA) Assay for 3-Hydroxy-3-Methylglutaryl-CoA Synthase 2 (HMGCS2) using HepaRG (AID 2283504). The essentials:
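Expression of HMGCS2 in human HepaRG liver cells is measured by qRT-PCR 48 h after dosing (highest 100 uM, half-log series, 0.5% DMSO). Values come from bidirectional concentration-response fitting with DMSO as baseline.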

Read-out in experiment [7]: HGF (gene 3082)
Kind of experiment: LTEA_HepaRG_HGF: Life Technologies and Expression Analysis (LTEA) Assay for Hepatocyte Growth Facto (HGF) using HepaRG (AID 2283505). The essentials: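 Gain or loss of HGF mRNA in human HepaRG liver cells after 48 h chemical exposure; eight concentrations up to 100 uM with 0.5% DMSO vehicle, quantified by TaqMan qRT-PCR.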

Read-out in experiment [8]: Insulin Like Growth Factor 1 (IGF1), IGF1 (gene 3479)
Kind of experiment: LTEA_HepaRG_IGF1: Life Technologies and Expression Analysis (LTEA) Assay for Insulin Like Growth Factor 1 (IGF1) using HepaRG (AID 2283506). The essentials: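 Differentiated human HepaRG cells were dosed for 48 h in serum-free induction medium with 0.5% DMSO, eight half-log concentrations up to 100 uM, in duplicate. IGF1 mRNA was quantified by qRT-PCR normalized to ACTB, GAPDH, POLR2A; bidirectional fitting versus DMSO.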

Read-out in experiment [9]: Intercellular Adhesion Molecule 1 (ICAM1), ICAM1 (gene 3383)
Kind of experiment: LTEA_HepaRG_ICAM1: Life Technologies and Expression Analysis (LTEA) Assay for Intercellular Adhesion Molecule 1 (ICAM1) using HepaRG (AID 2283507). The essentials: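 Gain or loss of transcript in HepaRG hepatic cells is quantified by qRT-PCR after 48 h chemical exposure (up to 100 uM, half-log steps), with DMSO as baseline.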

Read-out in experiment [10]: Insulin-like growth factor-binding protein 1 (IGFBP1), IGFBP1 (gene 3484)
Kind of experiment: LTEA_HepaRG_IGFBP1: Life Technologies and Expression Analysis (LTEA) Assay for Insulin-like growth factor-binding protein 1 (IGFBP1) using HepaRG (AID 2283508). The essentials: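 mRNA induction or loss was quantified by qRT-PCR after 48 h chemical exposure of human HepaRG cells, with 0.5% DMSO as vehicle and baseline. Concentration-response over eight points up to 100 uM.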

Read-out in experiment [11]: Interleukin 6 (IL6), IL6 (gene 3569)
Kind of experiment: LTEA_HepaRG_IL6: Life Technologies and Expression Analysis (LTEA) Assay for Interleukin 6 (IL6) using HepaRG (AID 2283509). In a few lines: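 Differentiated human HepaRG cells, plated 48 h then switched to serum-free induction medium, were exposed in duplicate for 48 h to eight half-log concentrations up to 100 uM in 0.5% DMSO. IL6 mRNA measured by qRT-PCR, normalized to ACTB/GAPDH/POLR2A.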

Read-out in experiment [12]: Interleukin 6 Receptor (IL6R), IL6R (gene 3570)
Kind of experiment: LTEA_HepaRG_IL6R: Life Technologies and Expression Analysis (LTEA) Assay for Interleukin 6 Receptor (IL6R) using HepaRG (AID 2283510).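 As to AC50: TaqMan qRT-PCR signal normalized to ACTB GAPDH and POLR2A housekeeping genes.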 In a few lines: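 Differentiated human HepaRG cells, plated 48 h then switched to serum-free induction medium, were dosed in duplicate for 48 h at eight half-log concentrations up to 100 uM in 0.5% DMSO. IL6R mRNA quantified by qRT-PCR, normalized to ACTB/GAPDH/POLR2A; bidirectional fit versus DMSO.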

Read-out in experiment [13]: Potassium channel subfamily K member 1 (KCNK1), KCNK1 (gene 3775)
Kind of experiment: LTEA_HepaRG_KCNK1: Life Technologies and Expression Analysis (LTEA) Assay for Potassium channel subfamily K member 1 (KCNK1) using HepaRG (AID 2283511). The essentials: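 Differentiated human HepaRG cells in serum-free induction medium were exposed in duplicate for 48 h to 8 half-log concentrations up to 100 uM in 0.5% DMSO. KCNK1 mRNA was measured by TaqMan qRT-PCR, normalized to ACTB, GAPDH and POLR2A, and fitted bidirectionally versus DMSO.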

Read-out in experiment [14]: Keratin 19 (KRT19), KRT19 (gene 3880)
Kind of experiment: LTEA_HepaRG_KRT19: Life Technologies and Expression Analysis (LTEA) Assay for Keratin 19 (KRT19) using HepaRG (AID 2283512). In a few lines: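 Gene-expression endpoint in the human liver line HepaRG after 48 h exposure to up to 100 uM test chemical with 0.5% DMSO vehicle; KRT19 mRNA by qRT-PCR, analyzed bidirectionally versus DMSO.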

Read-out in experiment [15]: JUN Transcription Factor, JUN (gene 3725)
Kind of experiment: LTEA_HepaRG_JUN: Life Technologies and Expression Analysis (LTEA) Assay for JUN Transcription Factor using HepaRG (AID 2283513). The essentials: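 Differentiated HepaRG cells were exposed to chemicals for 48 h in serum-free induction medium, 8 concentrations from 100 uM in half-log steps, 0.5% DMSO vehicle, in duplicate. JUN mRNA was quantified by TaqMan qRT-PCR, normalized to ACTB, GAPDH, POLR2A.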

Read-out in experiment [16]: Lipase C (LIPC), LIPC (gene 3990)
Kind of experiment: LTEA_HepaRG_LIPC: Life Technologies and Expression Analysis (LTEA) Assay for Lipase C (LIPC) using HepaRG (AID 2283514). In a few lines: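 Differentiated human HepaRG cells in serum-free induction medium were exposed in duplicate for 48 h to eight concentrations (top 100 uM, half-log steps, 0.5% DMSO). LIPC mRNA was quantified by TaqMan qRT-PCR, normalized to ACTB, GAPDH and POLR2A, with bidirectional fitting versus DMSO.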

Read-out in experiment [17]: Lipoprotein lipase (LPL), LPL (gene 4023)
Kind of experiment: LTEA_HepaRG_LPL: Life Technologies and Expression Analysis (LTEA) Assay for Lipoprotein lipase (LPL) using HepaRG (AID 2283515). The essentials:
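Differentiated human HepaRG cells in serum-free induction medium were exposed in duplicate for 48 h to eight half-log concentrations (top 100 uM) in 0.5% DMSO. LPL mRNA was quantified by TaqMan qRT-PCR, normalized to ACTB, GAPDH and POLR2A.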

Read-out in experiment [18]: MicroRNA 122 (MIR122), gene 406906
Kind of experiment: LTEA_HepaRG_MIR122: Life Technologies and Expression Analysis (LTEA) Assay for MicroRNA 122 (MIR122) using HepaRG (AID 2283516). Also: the transcript read is the microRNA miR-122. The essentials: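 Differentiated human HepaRG cells were exposed 48 h in serum-free induction medium to eight half-log concentrations (top 100 uM, 0.5% DMSO). Transcript level was measured by TaqMan qRT-PCR, normalized to ACTB, GAPDH and POLR2A, and fitted bidirectionally versus DMSO.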

Read-out in experiment [19]: matrix metalloproteinase-10 (MMP10), MMP10 (gene 4319)
Kind of experiment: LTEA_HepaRG_MMP10: Life Technologies and Expression Analysis (LTEA) Assay for matrix metalloproteinase-10 (MMP10) using HepaRG (AID 2283517). The essentials:
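HepaRG, collagen I, ~100,000 cells/well; serum-free induction medium; 48 h exposure, duplicate, 8-pt half-log to 100 uM, 0.5% DMSO. Readout: TaqMan qRT-PCR, normalized to ACTB/GAPDH/POLR2A; bidirectional fit vs DMSO.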

Read-out in experiment [20]: Hypoxia-inducible factor 1-alpha (Homo sapiens) (UniProt Q16665)
Kind of experiment: LTEA_HepaRG_HIF1A: Life Technologies and Expression Analysis (LTEA) Assay for Hypoxia-inducible factor 1 (HIF1A) Trancription factor using HepaRG (AID 2283503). In a few lines:
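HepaRG, 48 h exposure, 8-pt half-log series from 100 uM, 0.5% DMSO vehicle, duplicates. Readout: HIF1A transcript by qRT-PCR (Fluidigm array), housekeeping-normalised. Bidirectional curve fit vs DMSO baseline.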

Chain of Hypoxia-inducible factor 1-alpha (Homo sapiens) (Q16665 whole entry, looked up): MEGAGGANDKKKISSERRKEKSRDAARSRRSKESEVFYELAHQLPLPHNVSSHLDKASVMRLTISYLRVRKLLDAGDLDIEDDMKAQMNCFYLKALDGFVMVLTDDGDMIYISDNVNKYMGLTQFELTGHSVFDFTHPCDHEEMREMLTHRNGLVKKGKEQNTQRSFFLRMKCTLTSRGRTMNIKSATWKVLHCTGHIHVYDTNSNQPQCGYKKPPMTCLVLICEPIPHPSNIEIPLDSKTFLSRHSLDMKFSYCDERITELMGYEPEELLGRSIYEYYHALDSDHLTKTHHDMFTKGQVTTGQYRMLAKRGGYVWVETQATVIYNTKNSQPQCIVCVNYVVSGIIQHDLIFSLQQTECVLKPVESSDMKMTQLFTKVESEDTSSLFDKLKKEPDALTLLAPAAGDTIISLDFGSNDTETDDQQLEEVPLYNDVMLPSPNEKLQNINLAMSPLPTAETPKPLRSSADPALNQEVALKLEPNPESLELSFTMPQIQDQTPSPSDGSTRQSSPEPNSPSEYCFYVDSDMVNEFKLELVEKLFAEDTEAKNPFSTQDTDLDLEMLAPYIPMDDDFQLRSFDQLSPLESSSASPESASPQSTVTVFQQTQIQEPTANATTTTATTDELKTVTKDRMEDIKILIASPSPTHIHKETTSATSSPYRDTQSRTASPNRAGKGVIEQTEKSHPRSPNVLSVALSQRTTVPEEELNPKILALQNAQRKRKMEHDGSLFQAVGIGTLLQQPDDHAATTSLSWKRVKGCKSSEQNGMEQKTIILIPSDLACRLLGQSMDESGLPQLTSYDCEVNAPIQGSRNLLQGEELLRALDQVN

On to `CN(C)CCCN1c2ccccc2Sc2ccc(Cl)cc21`, for which the molecule was called inactive in [1], in experiment [3], in [4], in [7], in experiment [13] and in experiment [16]. Further, in experiment [17], the molecule was classed as inactive. The concentration at half-maximal activity (AC50) in experiment [2] is 49.7 µM (active); in experiment [5], 76.9 µM (active); in experiment [6] it was 68.6 µM (active); in experiment [8], 77.7 µM (active); in experiment [9] it was 77.7 µM (active); in [10], 72.8 µM (active). For the same molecule, the AC50 in experiment [11] was 77 µM (active); in [12], 44.7 µM (active); in experiment [14], 82.9 µM (active); in experiment [15] it was 94 µM (active); in [18], 85.7 µM (active); in experiment [19], 85.1 µM (active).
For `CCCC[C@H]1CN(CC2CCOCC2)C(=O)OC12CCN(C1(C)CCN(C(=O)c3c(C)ncnc3C)CC1)CC2`, the result in [1], in experiment [2], in [3], in experiment [4], in experiment [5] and in experiment [20] was inactive. Moreover, the outcome in experiment [7], in experiment [8], in experiment [11], in experiment [12], in [13] and in experiment [14] was inactive. The outcome in [15], in experiment [16], in experiment [17], in experiment [18] and in experiment [19] was inactive.
As to `CC(N)=O`, the outcome in [1], in experiment [2], in experiment [3], in [4], in [5] and in experiment [6] was inactive. The call in experiment [8], in experiment [9], in experiment [11], in [12], in [13] and in [14] was inactive. Moreover, the molecule was classed as inactive in [15], in experiment [16], in experiment [17] and in [18].
Take `CC(=O)O`: the call in [1], in experiment [2], in [3], in experiment [4], in experiment [5] and in [20] was inactive. Further, the molecule was classed as inactive in experiment [7], in experiment [8], in [11], in experiment [12], in experiment [13] and in experiment [14]. Besides, the call in experiment [15], in experiment [16], in experiment [17], in experiment [18] and in experiment [19] was inactive.
